According to PubChem BioAssay AID488969 (Vanderbilt High Throughput Screening Facility, 2010):
The full ranking holds about 110,000 compounds; the median of “z-score” is about -0.1, and the highest 2% start at about 2. The sample holds the highest values, similar compounds and a random draw of the others, so the mix is not that of the screen. Activity calls are given as the source filed them.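 The calls were made as follows: active = z-score in the third read window above 3 or below -3; inactive = the rest.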

Target: Metabotropic glutamate receptor 8 (Rattus norvegicus) (UniProt P70579)
Sequence (P70579 whole entry, looked up): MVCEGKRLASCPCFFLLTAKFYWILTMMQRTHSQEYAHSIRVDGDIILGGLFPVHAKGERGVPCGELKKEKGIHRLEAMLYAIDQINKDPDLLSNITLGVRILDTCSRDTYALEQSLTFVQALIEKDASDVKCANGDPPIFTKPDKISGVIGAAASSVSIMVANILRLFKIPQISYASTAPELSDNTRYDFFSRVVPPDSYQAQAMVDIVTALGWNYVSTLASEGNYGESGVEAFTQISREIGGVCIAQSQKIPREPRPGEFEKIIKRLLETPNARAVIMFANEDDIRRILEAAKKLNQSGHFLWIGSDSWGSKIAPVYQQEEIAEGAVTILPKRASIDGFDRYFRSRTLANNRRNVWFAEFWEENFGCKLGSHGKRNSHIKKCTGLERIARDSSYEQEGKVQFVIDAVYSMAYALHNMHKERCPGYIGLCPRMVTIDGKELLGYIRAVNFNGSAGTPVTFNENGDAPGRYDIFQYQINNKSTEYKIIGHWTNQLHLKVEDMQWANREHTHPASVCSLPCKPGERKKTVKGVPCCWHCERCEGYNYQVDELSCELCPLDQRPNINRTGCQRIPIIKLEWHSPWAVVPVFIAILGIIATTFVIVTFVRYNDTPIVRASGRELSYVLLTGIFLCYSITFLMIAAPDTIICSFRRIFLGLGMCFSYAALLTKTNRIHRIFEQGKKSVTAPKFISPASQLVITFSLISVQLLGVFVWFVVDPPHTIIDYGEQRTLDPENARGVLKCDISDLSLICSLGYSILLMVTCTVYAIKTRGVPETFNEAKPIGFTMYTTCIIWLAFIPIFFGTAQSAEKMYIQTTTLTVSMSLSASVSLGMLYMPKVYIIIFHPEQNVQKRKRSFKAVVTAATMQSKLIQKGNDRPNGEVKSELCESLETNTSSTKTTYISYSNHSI
Test: mGluR8 Gi/Go-coupled signaling modulation – cell-based, rat, thallium flux, HTS, primary screen (AID 488969)
Settings: HEK293 rat mGluR8, GIRK (G protein-gated inwardly rectifying potassium channel) thallium flux, FluoZin2; at 10 µM; stronger effect = higher value

Going from Oc1ccc(C2NCc3ccccc3-n3cccc32)cc1Cl (stereo unspecified) to COc1cc(C2NCc3ccccc3-n3cccc32)ccc1O (stereo unspecified), the z-score falls from 1.68 to 1.55.

First: c1ccc(C2NCc3ccccc3-n3cccc32)cc1 (stereo unspecified)
Second: COc1ccc(C2NCc3ccccc3-n3cccc32)cc1 (stereo unspecified)
The z-score of the first is lower: -0.239 for the first, 2.1 for the second.

First: Cc1nn(C2CCOC(C)(C)C2)c2c1C(c1ccc(OC(C)C)cc1)SCC(=O)N2 (stereo unspecified)
Second: CCOC(=O)C1CCN(/C=C2/C(=O)NC(=O)N(c3ccc(OCC)cc3)C2=O)CC1
The z-score of the first is lower: -0.843 for the first, 0.14 for the second.

Compared with Cn1c(O)c(C=NCc2ccco2)c(=O)n(C)c1=O, CN(C)CCN=Cc1c(O)n(Cc2ccco2)c(=O)[nH]c1=O is higher in z-score: -0.19 for the first, 0.184 for the second.

Compared with CCC(CC)C1C(C#N)=C(N)Oc2c1c(=O)oc1ccccc21 (stereo unspecified), CCOC(=O)C1=C(N)OC(C)=C(C(=O)OCCOC)C12C(=O)Nc1ccccc12 (stereo unspecified) is higher in z-score: -0.103 for the first, 0.399 for the second.

Compared with O=C(COc1ccccc1)N1CCN(C/C=C/c2ccccc2)CC1, O=C(COc1ccc(Cl)cc1)N1CCN(C/C=C/c2ccccc2)CC1 is lower in z-score: 0.702 for the first, -0.0408 for the second.

Going from CC12CCCCC1=[N+]([O-])CN2O (stereo unspecified) to CNCC1(c2ccccc2)CCCC1, the z-score rises from 0.377 to 0.566.

Compared with CCOc1ccc(CC2C(=O)NC(=O)N(c3ccc(CC)cc3)C2=O)cc1 (stereo unspecified), CCc1ccc(N2C(=O)NC(=O)C(Cc3ccc(OC)cc3OC)C2=O)cc1 (stereo unspecified) is lower in z-score: -0.531 for the first, -0.562 for the second.

Going from CCOC(=O)c1c(C)n(CCOC)c2ccc(O)cc12 to CCOC(=O)c1c(C)n(CCN2CCN(C)CC2)c2ccc(OC)cc12, the z-score rises from 0.821 to 1.21.

Going from CCCCN1C(=N)C(CC)(CC)C(=O)NC1=O to CCCCN1C(=O)NC(=O)/C(=C/c2cnc(SC)nc2)C1=O, the z-score falls from -0.0121 to -0.221.

First: CCC(=NCc1ccc(F)cc1)c1c(O)n(C)c(=O)n(C)c1=O
Second: CC/C(=N\Nc1ccccc1)c1c(O)n(C)c(=O)n(C)c1=O
The z-score of the first is lower: -0.274 for the first, -0.0457 for the second.

First: O=C(c1cc([N+](=O)[O-])ccc1N1CCNCC1)N1CCOCC1
Second: N#Cc1ccc(N2CCNCC2)c(F)c1
The z-score of the first is lower: -0.253 for the first, 0.268 for the second.

Going from COc1cccc(-n2c(O)c(C=NCc3ccc4c(c3)OCO4)c(=O)[nH]c2=O)c1 to N=Cc1c(O)n(-c2cccc(Cl)c2)c(=O)[nH]c1=O, the z-score rises from -0.566 to 0.745.

Compared with N#Cc1cc(F)c(N2CCNCC2)cc1Cl, Clc1cccc(N2CCNCC2)c1Cl is lower in z-score: 2.17 for the first, 0.654 for the second.

First: CCCNS(=O)(=O)c1ccc(OCC(=O)N2CCN(Cc3ccc4c(c3)OCO4)CC2)cc1
Second: CC1CCC(NCCc2ccc3c(c2)OCO3)CC1 (stereo unspecified)
The z-score of the first is lower: -0.266 for the first, 0.00241 for the second.

First: Cc1cc(C(=O)N2CCC3(CC2)OCCO3)cs1
Second: O=C(C1CCCN(c2nnc(-n3cccc3)s2)C1)N1CCC2(CC1)OCCO2 (stereo unspecified)
The z-score of the first is higher: 0.652 for the first, 0.546 for the second.

Going from C=CCOC(=O)C1=C(C)OC(N)=C(C(=O)OCC)C12C(=O)N(CC(N)=O)c1ccccc12 (stereo unspecified) to CCOC(=O)C1=C(NC(=S)NC(=O)c2ccccc2)c2ccccc2CC12CCCC2, the z-score rises from -0.605 to 2.46.

First: CN(C)CC1CSCCC1(O)c1ccccc1 (stereo unspecified)
Second: OC12Oc3ccccc3C=C1N1CCC2CC1 (stereo unspecified)
The z-score of the first is lower: 0.409 for the first, 2.17 for the second.

Compared with C=C1N2CCC(CC2)C1(O)c1ccc(C)cc1 (stereo unspecified), CC(C)OC12Oc3ccccc3C=C1N1CCC2CC1 (stereo unspecified) is higher in z-score: -0.123 for the first, 1.77 for the second.

Compared with CC(=O)N1CC(=O)Nc2ccc(Cl)cc2C1c1ccc(F)cc1 (stereo unspecified), O=C1C2CCCN2C(c2ccc(Cl)cc2)N1c1ccccn1 (stereo unspecified) is higher in z-score: -0.284 for the first, 2.77 for the second.

Going from CCC(C)N1C(=O)/C(=C/c2ccc3c(c2)CCN3CCCCl)C(=O)NC1=S (stereo unspecified) to CCC(C)N1C(=O)/C(=C\c2ccc(N3CCCCCC3)cc2)C(=O)NC1=S (stereo unspecified), the z-score falls from -0.358 to -0.384.

Compared with CC(C)CN(CC(C)C)c1ccc(C=C2C(=O)NC(=S)NC2=O)cc1[N+](=O)[O-], Cc1cc(C=C2C(=O)NC(=S)NC2=O)c(C)n1-c1ccc2c(c1)OCO2 is lower in z-score: 2.35 for the first, -0.495 for the second.

First: O=C(O)C1(c2ccc(Cl)cc2)CCC1
Second: CC(=NCC1CCCO1)c1c(O)n(-c2ccc(Cl)cc2)c(=O)[nH]c1=O (stereo unspecified)
The z-score of the first is higher: -0.279 for the first, -1.18 for the second.

Going from CN(C)P1(N(C)C)=Nc2c(c(N)nn2C)C(c2ccccc2)=N1 to CSCc1nnc2n1-c1ccc(Cl)cc1C(c1ccccc1)=NC2, the z-score falls from 1.2 to -0.724.

Compared with COc1ccc(CC2C(=O)NC(=O)N(c3ccccc3)C2=O)c(OC)c1 (stereo unspecified), Cc1ccc(N2C(=O)NC(=O)/C(=C\c3ccsc3)C2=O)cc1C is lower in z-score: 0.821 for the first, -0.165 for the second.

Compared with Cc1ccc(-n2c(/C=C/c3ccc4c(c3)OCO4)nc3ccccc3c2=O)cc1, O=c1c2ccccc2nc(CSc2ncnc3nc[nH]c23)n1-c1ccc(Cl)c(Cl)c1 is lower in z-score: -0.143 for the first, -0.202 for the second.

First: CCOP(=O)(OCC)C(C)(C)NC(=O)C(Cl)(Cl)Cl
Second: CCC(COC(=O)NC)NC(=O)Oc1cccc(C)c1 (stereo unspecified)
The z-score of the first is higher: 0.176 for the first, -0.336 for the second.

Going from CC12CN3CC(C)(CN(C1)C3c1ccco1)C2=O (stereo unspecified) to CCN1C(=O)C(=C/C=C/c2ccco2)C(=O)N(CC)C1=S, the z-score falls from 0.289 to -0.628.

Going from Cc1ccc(C(O)(C(=O)NNC(=O)CN2CCN(C)CC2)c2ccc(C)cc2)cc1 to CN1CCN(Cc2nnc3n2-c2ccc(Cl)cc2C(c2ccccc2)=NC3)CC1, the z-score falls from -0.00637 to -0.238.

First: Cn1cccc1/C=C1\C(=O)NC(=O)N(CCC2=CCCCC2)C1=O
Second: Cc1cccc(N2C(=O)NC(=O)/C(=C\c3cc(C)n(-c4sc5c(c4C#N)CCCC5)c3C)C2=O)c1C
The z-score of the first is lower: -0.117 for the first, 0.0132 for the second.

First: COc1ccccc1C1=NCc2nnc(C)n2-c2ccc(Cl)cc21
Second: Clc1ccc2c(c1)C(c1ccccc1Cl)=NCc1nncn1-2
The z-score of the first is lower: 0.478 for the first, 1.46 for the second.

Going from CCS(=O)(=O)NCc1nnc2n1-c1ccc(Cl)cc1C(c1ccccc1)=NC2 to Clc1ccc2c(c1)C(c1ccccc1Cl)=NCc1nnc(N3CCN(CCSc4ccccc4)CC3)n1-2, the z-score falls from -0.148 to -0.487.

First: Cc1ccc(N(C)C(=O)Oc2ccc(C(=O)c3ccc(Cl)cc3)cc2)cc1
Second: CC(=O)Nc1ccc(OC(=O)c2ccccc2N)cc1
The z-score of the first is higher: 0.23 for the first, 0.06 for the second.

Compared with CCN1CCN(c2nc3c(c(=O)[nH]2)CCCC3)CC1, CCN1CCN(c2ncnc3ccc(Br)cc23)CC1 is higher in z-score: -0.0782 for the first, 0.327 for the second.

First: CC(C)N(CC(O)c1cccc([N+](=O)[O-])c1)C(C)C (stereo unspecified)
Second: CNCC(O)c1cccc(OC(=O)c2ccccc2C)c1 (stereo unspecified)
The z-score of the first is lower: -0.309 for the first, 2.34 for the second.

First: CCOC(C(=O)OCCC[N+](C)(CC)CC)(c1ccccc1)c1ccccc1
Second: CN(C)CCOC(=O)c1cn(Cc2ccccc2)c2ccccc12
The z-score of the first is lower: 0.315 for the first, 2.01 for the second.

Compared with c1ccc2c(CNC3CCCCCC3)c[nH]c2c1, Cc1[nH]c2ccccc2c1CCCNC1CCCCC1 is higher in z-score: -0.0434 for the first, 0.385 for the second.

Going from COc1ccc(C2NCc3ccc4c(c3-n3cccc32)OCO4)cc1O (stereo unspecified) to CCOc1cc(C2NCc3ccccc3-n3cccc32)ccc1O (stereo unspecified), the z-score falls from 2.45 to 1.71.

Compared with CCCCN1C(=O)/C(=C/C=C/c2ccco2)C(=O)NC1=S, O=C1NC(=O)N(c2ccc3c(c2)OCO3)C(=O)/C1=C/c1ccc(N2CCCCC2)o1 is lower in z-score: 0.136 for the first, -0.618 for the second.

Compared with COC(=O)C(O)(c1ccc(N=Cc2ccccc2O)c(C)c1)C(F)(F)F (stereo unspecified), COC(=O)C(O)(c1ccc(NC(=S)NC(=O)c2ccccc2)cc1)C(F)(F)F (stereo unspecified) is higher in z-score: 0.286 for the first, 0.443 for the second.

Going from O=C(CN1CCOCC1)c1cccc2ccccc12 to CC/C(=N\Nc1cccc2ccccc12)c1c(O)[nH]c(=O)[nH]c1=O, the z-score rises from -0.17 to -0.114.

First: CCN(CC)c1ccc(N=Cc2c(O)n(-c3ccc(Cl)cc3)c(=O)[nH]c2=O)cc1
Second: CC(=NCC1CCCO1)c1c(O)n(-c2ccc(C)cc2)c(=O)[nH]c1=O (stereo unspecified)
The z-score of the first is lower: 0.126 for the first, 2.68 for the second.

Going from O=C1C2CCCN2C(c2ccc(Cl)c(Cl)c2)N1c1ccccn1 (stereo unspecified) to O=C1C2CCCN2C(c2cccc(Cl)c2)N1c1ccccn1 (stereo unspecified), the z-score falls from -0.0899 to -0.498.

Going from CC(=O)OC1C2CCC1C(N1CCCC1)CC2 (stereo unspecified) to O=C(NC(Cc1ccccc1)C(=O)N1CCC2(CC1)OCCO2)C1CCCCC1 (stereo unspecified), the z-score rises from -0.278 to 0.317.

Compared with CCN1CC=C(c2c[nH]c3ccccc23)CC1, C1=C(c2c[nH]c3ccccc23)CCNC1 is lower in z-score: 2.05 for the first, 1.29 for the second.

First: CCN(CC)Cc1c[nH]c2ccccc12
Second: COC(=NC1CCCCC1)C(O)c1c[nH]c2ccccc12 (stereo unspecified)
The z-score of the first is lower: -0.122 for the first, -0.119 for the second.

Compared with Nc1c(C(=O)OCc2ccccc2)c2nc3ccccc3nc2n1Cc1cccs1, O=C(c1ccccc1F)c1cn(Cc2ccccc2)c2ccccc12 is lower in z-score: 0.248 for the first, -0.253 for the second.

Compared with CC(=NCC1CCCO1)c1c(O)n(-c2ccccc2)c(=O)[nH]c1=O (stereo unspecified), CC(=NCCC(c1ccccc1)c1ccccc1)c1c(O)n(C)c(=O)n(C)c1=O is lower in z-score: 0.0257 for the first, -0.488 for the second.

First: c1cc2c(cc1CCNC1C3CC4CC(C3)CC1C4)OCO2 (stereo unspecified)
Second: c1cc2c(cc1CCNC1CCCCCC1)OCO2
The z-score of the first is higher: 2.3 for the first, 0.232 for the second.

Going from Cc1cc(C)nc(NC2=NCCS2)n1 to CC1(C)CN=C(Nc2ccc(F)c(F)c2)S1, the z-score falls from 0.179 to -0.117.

Compared with O=C(COc1ccccc1)c1cn(Cc2ccccc2)c2ccccc12, O=C(NC(=C(Cl)Cl)P(=O)(c1ccccc1)c1ccccc1)c1ccccc1 is higher in z-score: -0.418 for the first, -0.29 for the second.

First: CC(Cc1ccccc1Sc1ccc(O)cc1)N(C)C (stereo unspecified)
Second: CCC(=O)OC1(c2cccc(C)c2)CC(C)N(C)CC1C (stereo unspecified)
The z-score of the first is higher: 1.64 for the first, 0.852 for the second.

First: CCOc1ccc(Br)c(C2(O)CC(C)N(C)CC2C)c1 (stereo unspecified)
Second: Cc1ccc(C)c(C2(O)CC(C)N(C)CC2C)c1 (stereo unspecified)
The z-score of the first is higher: 2.44 for the first, 0.0958 for the second.

In the case of O=C(Cc1ccccc1)N1CCN(C/C=C/c2ccccc2)CC1, the z-score is reported as 3.68 (active).
For CCCCn1c(C)c(C(=O)OCC)c2c(CN3CCOCC3)c(O)ccc21, the z-score was 4.12 (active).
For COc1ccc(CC2C(=O)NC(=O)NC2=O)c(OC)c1, the z-score was 13.6 (active).
With S=C1CN=C(c2ccccc2)c2cc(Cl)ccc2N1 the z-score was 4.29 (active).
With S=C1CN=C(c2ccccc2Cl)c2cc(Cl)ccc2N1 the z-score was 14.6 (active).
Cc1ccccc1C1=NCC(=S)Nc2ccc(Cl)cc21 was tested, and the z-score was 4.39 (active).
In the case of c1ccc2c(CNC3CCCCC3)c[nH]c2c1, the z-score is reported as 4.16 (active).
CC(C)N1C(=O)/C(=C/C=C/c2ccco2)C(=O)N(Cc2ccco2)C1=O was tested, and the z-score was 6.08 (active).
For Fc1ccc(NC2=NCCS2)cc1Cl, the z-score was 4.82 (active).
C/C(=N\Nc1ccccc1)c1c(O)n(C)c(=O)n(C)c1=O was tested, and the z-score was 3.74 (active).
